Screening results deposited in PubChem BioAssay by several laboratories.
Most compounds without a hit are left out; they make up all but 27% or so of the library.
CYP2C19 act – increases human CYP2C19 enzyme activity. activation factor at 5 µM. 96,000 tested, under 10 active. recombinant CYP2C19, luciferin-H EGE luminescence; hits give high values; 0 = fully inhibited enzyme, 1 = untreated enzyme. AID 1025. P33261;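 active = activation factor of at least 2 at 5 µM in the primary screen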
CYP2C19 inh – blocks human cytochrome P450 2C19. actives 21% (n = 96,000). inhibition, % at 5 µM. P33261. CYP2C19 Supersomes, luciferin-H EGE luminescence, 30 min;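 active = CYP2C19 inhibition above a set limit at 5 µM in the primary screen, cut at about 50% in these data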
CYP2C9 inh – inhibitors of human CYP2C9; CYP2C9 Supersomes, luciferin-H conversion, luminescence; inhibition, % at 5 µM; actives 20% (n = 96,000);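 active = blocking of liver enzyme CYP2C9 beyond about 50% at 5 µM, limit read from the data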
Target sequence (P11712 whole entry, looked up): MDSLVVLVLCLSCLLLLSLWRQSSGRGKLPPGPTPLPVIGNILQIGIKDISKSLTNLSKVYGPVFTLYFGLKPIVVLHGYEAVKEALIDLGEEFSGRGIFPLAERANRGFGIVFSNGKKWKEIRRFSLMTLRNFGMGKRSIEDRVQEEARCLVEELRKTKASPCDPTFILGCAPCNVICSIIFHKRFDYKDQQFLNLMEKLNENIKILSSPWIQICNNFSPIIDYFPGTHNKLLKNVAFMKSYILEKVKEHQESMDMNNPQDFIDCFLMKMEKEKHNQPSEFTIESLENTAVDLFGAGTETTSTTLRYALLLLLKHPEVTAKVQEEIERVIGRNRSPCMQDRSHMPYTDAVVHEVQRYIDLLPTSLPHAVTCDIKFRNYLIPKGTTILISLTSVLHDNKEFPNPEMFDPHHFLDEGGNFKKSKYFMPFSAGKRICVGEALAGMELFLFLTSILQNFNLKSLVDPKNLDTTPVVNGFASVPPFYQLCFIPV
CYP2C9 act – activators of human CYP2C9; P11712; recombinant CYP2C9, luciferin-H conversion, luminescence; hits give high values; factor 1 = untreated enzyme, 0 = blocked; activation factor at 5 µM; actives 1.4% (n = 96,000);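 active = activation factor of 2 or more for CYP2C9 at a 5 µM dose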
EphB4 ephrin blk – blocks human EphB4 binding to ephrin-B2. P54760. inhibition, % at 7 µM. actives 0.15% (n = 97,000). AID 720. EphB4 LBD / TNYL-RAW-Alexa532 peptide, fluorescence polarization;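 active = inhibition above the screen-wide mean inhibition plus 3 SD, cut at about 15% in these data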
Each line names hits and unclear results; the compound was inactive in the other large screens.

O=S(=O)(c1ccccc1)N1N=C(c2cccs2)CC1c1ccc(F)cc1 (stereo not given)	none
Cc1ccc(N(C)S(=O)(=O)c2ccc(C)cc2)cc1	CYP2C19 inh 90, CYP2C9 inh 51
COc1ccc(C2=NN(CN3C(=O)C(=O)c4ccccc43)C(c3ccc(Br)cc3)C2)cc1 (stereo not given)	none
CCOc1ccc(Oc2cc(C)nc(SC)n2)nn1	none (no result: CYP2C19 act, CYP2C19 inh, CYP2C9 inh, CYP2C9 act)
Cc1cccc(NC(=O)C2CCCC2)c1	none (no result: CYP2C19 act, CYP2C19 inh, CYP2C9 inh, CYP2C9 act)
CCCCOC(=O)Nc1cc(Cl)ccc1C	none
COc1cc(C(=O)OCC(=O)NC2CCCC2)cc(NC(=O)c2ccco2)c1OC	CYP2C19 inh 78.4, CYP2C9 inh 73.4
CCCSc1nc(C)c(C(C)=O)cc1C#N	none
O=C(CSc1nncs1)N1c2ccccc2Sc2ccccc21	CYP2C19 inh 62 (no result: EphB4 ephrin blk)
COc1cccc(NC(=O)CSc2nnc(-c3ccoc3C)n2-c2ccccc2)c1	CYP2C9 inh 59
COc1ccc(Cl)cc1NC(=O)CN1C(=O)CSC1=O	none
CC#CCCCC(=O)Nc1cccc(C(=O)O)c1	none
Cc1cc(C)n(CC(=O)NC2CCCCC2)n1	none
COC(=O)c1ccc(COc2cc(O)c3c(c2)OC(C)(C)CC3=O)cc1	CYP2C19 inh 51
COc1ccccc1CC(=O)Nc1cc(Cl)ccc1O	CYP2C19 inh 51
O=C(CS(=O)(=O)c1ccccc1)c1ccc2c(c1)OCCO2	CYP2C19 inh 70
N#Cc1c(-c2ccco2)nc(SCC(=O)Nc2ccc(S(N)(=O)=O)cc2)[nH]c1=O	CYP2C9 inh 50.4
COC(=O)C1CSC(C(=O)OC)N1C(=O)Nc1c(C)cccc1C (stereo not given)	none
O=C(CSc1cn(CCNC(=O)c2cccs2)c2ccccc12)NC1CCCC1	CYP2C19 inh 68.6, CYP2C9 inh 82.4
COc1cccc(C(=O)COC(=O)C(C)N2C(=O)c3ccccc3C2=O)c1 (stereo not given)	none
Cc1c(OCc2ccccc2)c(=O)ccn1Cc1ccccc1	CYP2C19 inh 68
CC(=O)c1c(C)nn(CCC(=O)O)c1C	none
Cc1cccc(OCCCSc2nc3ccccc3[nH]2)c1	CYP2C19 inh 77
N#CCSc1nnc(-c2cnccn2)n1Cc1ccccc1	none (no result: CYP2C19 act, CYP2C19 inh, CYP2C9 inh, CYP2C9 act)
CCOc1ccccc1-n1c(SCC(=O)Nc2nccs2)nnc1-c1ccoc1C	CYP2C19 inh 76, CYP2C9 inh 79
N#Cc1c(SCc2cccc(Cl)c2)sc(C(=O)c2ccccc2)c1N	CYP2C19 inh 81, CYP2C9 inh 89
Cc1c(Cl)cccc1-n1c(SCC(=O)NCc2ccccc2Cl)nnc1-c1ccncc1	CYP2C19 inh 93.6, CYP2C9 inh 80.6
Cc1cccc(NC(=O)CSc2nnc(-c3ccc(S(=O)(=O)N4CCCC4)cc3)o2)c1	CYP2C9 inh 66.4, EphB4 ephrin blk 16.8
CCCCNC(=O)CN1C(=O)NC2(CCCc3ccccc32)C1=O (stereo not given)	CYP2C9 inh 68
CCOC(=O)c1sc(=S)n(-c2ccc3c(c2)OCO3)c1N	CYP2C19 inh 64
Cc1nnc(SCc2ccccc2)n1CC1CCCO1 (stereo not given)	none
O=C(Nc1cccc(O)c1)c1cc(S(=O)(=O)N2CCCC2)ccc1Cl	CYP2C9 inh 82.5
Cc1cc(-n2c(C)cc(C(=O)CN3C(=O)NC4(CCCC4)C3=O)c2C)no1	none
COc1ccc([C@H]2[C@@H](C#N)[C@H](C#N)N3CCCN23)cc1	none (no result: CYP2C19 act, CYP2C19 inh, CYP2C9 inh, CYP2C9 act)
COc1ccc(C2NC(=O)c3ccccc3O2)c(OC)c1OC (stereo not given)	CYP2C19 inh 85, CYP2C9 inh 70
CC(C)(C)N(Cc1ccccc1)C(=O)CSc1nnc(CNc2ccc(F)cc2)o1	none
COc1ccc(CCNC(=S)Nc2cc(C)cc(C)c2)cc1	CYP2C19 inh 62.2
O=c1[nH]c2ccccc2c(=O)n1CCCO	none
O=C(Cn1nnc(-c2ccncc2)n1)N1CCc2ccccc21	CYP2C9 inh 70
CC(=Nc1ccccc1)C1=C(O)COC1=O	none
CCOC(=O)c1cnn(-c2nc(SC)nc3sc4c(c23)CCCC4)c1N	CYP2C9 inh 63.0
COc1ccc(-n2c(Cc3cccn3C)nnc2SCC(=O)NCC2CCCO2)cc1 (stereo not given)	none
O=C(CCCn1c(SCC(=O)c2ccc(F)cc2)nc2ccccc2c1=O)NCc1ccccc1	CYP2C19 inh 71, CYP2C9 inh 90
NC(=O)C1(N2CCCCC2)CCN(Cc2ccccc2Cl)CC1	CYP2C19 inh 80
COc1cccc(CN2CCN(C(=O)c3ccco3)CC2)c1OC	none (no result: CYP2C19 act, CYP2C19 inh, CYP2C9 inh, CYP2C9 act)
O=C1CC(C(=O)Nc2ccc(O)c(C(=O)O)c2)C(c2ccccc2)O1 (stereo not given)	none
CCCCOC(=O)Cc1c(O)c2ccccc2[nH]c1=O	none
Cc1ccc(OCCC(=O)OCC(=O)Nc2ccc(Cl)cn2)cc1	none (no result: EphB4 ephrin blk)
O=C(c1ccc(CSCc2ccccc2F)o1)N1CCN(c2ccc(N3CCOCC3)nn2)CC1	CYP2C19 inh 60, CYP2C9 inh 50 (no result: EphB4 ephrin blk)
Cn1c(C(=O)NCc2cccnc2)cc2sccc21	none
O=C(NCc1cccs1)c1cc(S(=O)(=O)N2CCCCC2)ccc1Cl	none (no result: CYP2C19 act, CYP2C19 inh, CYP2C9 inh, CYP2C9 act)
COC(=O)c1ccc(Sc2ccccc2NS(=O)(=O)c2ccc(NC(C)=O)cc2)nc1	CYP2C19 inh 60.9, CYP2C9 inh 79.5
CCN(CC)C(=O)c1sc(NC(=O)Cc2ccccc2)c(C#N)c1C	none (no result: CYP2C19 act, CYP2C19 inh, CYP2C9 inh, CYP2C9 act)
c1cc2c3c(cccc3c1)C(N1CCN(C3=Nc4cccc5cccc3c45)CC1)=N2	none (no result: CYP2C19 act, CYP2C19 inh, CYP2C9 inh, CYP2C9 act)
O=C(O)c1cccnc1SC1CC(=O)N(Cc2ccccc2)C1=O (stereo not given)	none
Cn1c(=O)n(Cc2ccccc2)c(=O)c2c1nc1n2CCCN1Cc1ccccc1	none
COCC(C)NC(=O)c1noc2c1CCc1cc(OC)ccc1-2 (stereo not given)	none (no result: EphB4 ephrin blk)
Cc1ccc(NC(=O)CCn2cccc2)cc1Cl	CYP2C19 inh 86
O=C(CSc1nnc(-c2ccc(S(=O)(=O)N3CCCC3)cc2)o1)NCc1ccccc1	none (no result: CYP2C19 act, CYP2C19 inh, CYP2C9 inh, CYP2C9 act)
CCOC(=O)N1CCN(S(=O)(=O)c2ccc(OCC)cc2)CC1	CYP2C19 inh 76
CCOC(=O)C(NC(=O)CC)(N1CCc2ccccc2C1)C(F)(F)F (stereo not given)	CYP2C9 inh 56
Cc1cccc(NC(=S)NC2CC3CCCC(C2)N3Cc2cccs2)c1 (stereo not given)	none
